These results are taken from PubChem BioAssay.

Test [1] relates to TRPC4 beta (transient receptor potential cation channel C4), mouse. Nature of the test: activators of mouse TRPC4 channel, confirmation, cell-based, Fluo4 calcium, HEK293 TRPC4beta/mu-opioid, duplicates, 10 µM (AID 2426;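 active = fluorescence ratio normalized to control raised more than 50% in primary screen plus both repeat runs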;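 for activation: percent rise of integrated ratio over buffer wells lacking compound which define 0%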). As to conditions: Fluo4 calcium fluorescence, at 10 µM; stronger effect = higher value.
Test [2] relates to transient receptor potential cation channel C4 beta (TRPC4), mouse. Briefly: activators of mouse TRPC4 channel, confirmation, cell-based, second round, Fluo4, HEK293 TRPC4beta/mu-opioid, 1 µM (AID 2461;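 active = primary screen active and over 50% activation in each of two duplicate runs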;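 for activation: 0% = wells without test compound as baseline of integrated fluorescence ratio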). The settings on record: Fluo4 calcium fluorescence, at 1 µM; stronger effect = higher value.
Test [3] concerns TRPC4 (transient receptor potential cation channel C4 beta), mouse. Nature of the test: positive allosteric modulators of mouse TRPC4, confirmation, cell-based, second round, Fluo-4, HEK293 TRPC4beta/mu-opioid, 1 µM (AID 2554;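 active = primary screen hit whose fluorescence ratio, in both repeats, exceeds the weak agonist control mean by 3 SD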). The settings on record: DAMGO EC20, Fluo-4 calcium flux, at 1 µM; stronger effect = higher value. In general terms: A change in cytosolic calcium serves as a functional read-out for many receptors and channels.

Test [4] relates to TRPC4 beta (transient receptor potential cation channel C4), mouse. Nature of the test: positive allosteric modulators of mouse TRPC4, confirmation, cell-based, Fluo-4, HEK293 TRPC4beta/mu-opioid (AID 2555;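 active = primary screen hit whose calcium fluorescence ratio, in both repeats, exceeds the weak agonist control mean by 3 SD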). The settings on record: DAMGO EC20, Fluo-4 calcium flux, at 10 µM; stronger effect = higher value.
The target in test [5] is Short transient receptor potential channel 4 (Mus musculus) (UniProt Q9QUQ5). Briefly: inhibitors of mouse TRPC4 channel, confirmation, cell-based, Fluo4, HEK293 TRPC4beta/mu-opioid (AID 2636). The settings on record: DAMGO, Fluo4 calcium flux, at 10 µM; stronger effect = higher value.
Sequence of Short transient receptor potential channel 4 (Mus musculus) (Q9QUQ5 whole entry, looked up): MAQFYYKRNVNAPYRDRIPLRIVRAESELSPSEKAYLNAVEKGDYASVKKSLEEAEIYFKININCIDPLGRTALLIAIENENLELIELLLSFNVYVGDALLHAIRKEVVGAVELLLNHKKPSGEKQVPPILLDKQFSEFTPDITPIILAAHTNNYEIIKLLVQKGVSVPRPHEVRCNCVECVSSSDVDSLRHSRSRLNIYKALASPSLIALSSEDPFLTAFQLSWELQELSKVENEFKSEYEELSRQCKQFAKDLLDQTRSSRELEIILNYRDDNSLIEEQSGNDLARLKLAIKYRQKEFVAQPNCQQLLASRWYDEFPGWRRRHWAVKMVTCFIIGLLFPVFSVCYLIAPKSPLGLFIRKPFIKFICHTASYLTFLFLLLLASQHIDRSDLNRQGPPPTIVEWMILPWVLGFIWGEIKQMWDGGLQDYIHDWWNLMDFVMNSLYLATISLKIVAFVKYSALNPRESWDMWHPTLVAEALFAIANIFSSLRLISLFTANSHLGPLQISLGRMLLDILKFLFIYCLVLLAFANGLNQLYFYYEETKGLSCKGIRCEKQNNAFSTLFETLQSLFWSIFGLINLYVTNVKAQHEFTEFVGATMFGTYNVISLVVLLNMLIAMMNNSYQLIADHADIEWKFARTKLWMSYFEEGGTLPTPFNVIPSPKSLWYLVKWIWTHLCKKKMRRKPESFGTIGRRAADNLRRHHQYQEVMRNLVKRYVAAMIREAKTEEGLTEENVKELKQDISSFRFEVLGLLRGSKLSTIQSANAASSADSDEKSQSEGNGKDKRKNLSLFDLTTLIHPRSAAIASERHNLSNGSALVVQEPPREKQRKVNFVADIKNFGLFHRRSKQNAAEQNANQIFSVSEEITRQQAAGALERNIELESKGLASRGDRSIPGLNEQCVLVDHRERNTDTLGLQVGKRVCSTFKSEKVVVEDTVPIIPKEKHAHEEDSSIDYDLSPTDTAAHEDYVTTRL
Test [6] has the same target. Nature of the test: inhibitors of mouse TRPC4 channel, confirmation, cell-based, second round, Fluo4, HEK293 TRPC4beta/mu-opioid, 1 µM (AID 2637;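 active = calcium signal ratio cut to more than 3 SD under the fully stimulated control mean yet still positive, in both repeats and the primary screen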). The settings on record: Fluo4 calcium flux, DAMGO, at 1 µM; stronger effect = higher value.
The target is the same in test [7]. Briefly: TRPC4 positive allosteric modulators, dose response, cell-based, HEK293 TRPC4/mu-opioid, Fluo-4 calcium, EC20 DAMGO (AID 434941;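 active = earlier screen potentiator hit that boosts the TRPC4 ion channel at some dose, with a dose response; inactive = no potentiation, no dose response, or not a prior hit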;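 note: calcium entry triggered by an EC20 dose of DAMGO at the co-expressed mu-opioid receptor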).
Test [8] has the same target. Briefly: mouse TRPC4 channel inhibitors, dose response, cell-based, HEK293 TRPC4/mu-opioid, Fluo-4 calcium (AID 434942;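 active = primary screen inhibitor hit that blocks the TRPC4 channel at some tested dose, yielding a dose curve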).
Test [9] addresses Short transient receptor potential channel 6 (Mus musculus) (UniProt Q61143). Nature of the test: inhibition of mouse TRPC6 channel, confirmation, selectivity assay for TRPC4 inhibitor project, cell-based, HEK293, membrane potential dye, duplicate (AID 434948;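 active = active in primary screen and both duplicates, each dropping signal beyond three positive-control SD with fluorescence still positive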). As to conditions: HEK293 TRPC6, membrane potential dye fluorescence, at 10 µM, stimulated with maximal-effect acetylcholine; stronger effect = higher value.

Test [10] has the same target. Nature of the test: activation of mouse TRPC6 channel, confirmation, selectivity assay for TRPC4 activator project, cell-based, HEK293, membrane potential dye, duplicate (AID 434950;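 active = membrane potential signal rise above negative control mean plus 3 SD in both duplicates, also active in the earlier TRPC4 screen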;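 for activation: 0% = buffer only wells and 100% = acetylcholine maximal-effect wells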). As to conditions: HEK293 TRPC6, membrane potential fluorescence, at 10 µM; stronger effect = higher value.
Test [11] shares this target. Nature of the test: TRPC6 potentiation by TRPC4 potentiator hits, confirmation, selectivity assay for TRPC4 potentiator project, HEK293 cells, membrane potential dye, duplicate (AID 434952;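 active = compound raising the membrane signal above positive-control mean plus 3 SD in both repeats, and a primary screen hit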). As to conditions: HEK293 TRPC6, membrane potential dye fluorescence, at 10 µM, maximal acetylcholine added after compound; stronger effect = higher value.
The target of test [12] is Short transient receptor potential channel 4 (Mus musculus) (UniProt Q9QUQ5). Nature of the test: calcium flux activators in TRPC4/5HT1a cells, counter-screen for TRPC4 activator project, cell-based, second counter screen, HEK293 TRPC4/5HT1a, Fluo-4 (AID 434977;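 active = calcium signal rise above buffer-control mean plus 5 SD in both duplicates, and also a hit in the primary screen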;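 for activation: plate controls were assay buffer for no effect and maximal serotonin response for full effect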). As to conditions: Fluo-4 calcium flux, at 10 µM; stronger effect = higher value.
A short description of test [13]: calcium flux inhibitors in TRPC4/5HT1a cells, confirmation, counter-screen for TRPC4 inhibitor project, cell-based, second counter screen, HEK293 TRPC4/5HT1a, Fluo-4 (AID 434978;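 active = primary screen active whose calcium signal fell more than 3 SD beyond the full-serotonin control mean in both duplicate plates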;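 note: serotonin given first at submaximal then at maximal dose after compound preincubation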). The settings on record: Fluo-4 calcium flux, at 10 µM, serotonin added to trigger calcium flux; stronger effect = higher value.
The subject of test [14] is TRPC4 (mouse), co-expressed with 5HT1a in HEK293. Briefly: calcium flux potentiators in TRPC4/5HT1a cells, confirmation, counter-screen for TRPC4 potentiator project, cell-based, second counter screen, HEK293 TRPC4/5HT1a, Fluo-4 (AID 434979;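 active = signal rise over 3 SD above mean of control wells given weak agonist, in both repeats and first screen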). As to conditions: Fluo-4 calcium flux, at 10 µM, serotonin added at its EC20 dose; stronger effect = higher value.
Test [15] can be described thus: calcium flux activation in mu-opioid HEK293 cells, confirmation, counter-screen for TRPC4 activator project, cell-based, HEK293 mu-opioid receptor line (AID 449723;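 active = hit in primary screen, with calcium signal over 5 SD above buffer well mean in both duplicates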;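 note: counter screen cells carry the mu-opioid receptor alone and lack TRPC4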). The settings on record: Fluo-4 calcium fluorescence, at 10 µM; stronger effect = higher value.
Test [16] in a line: calcium flux enhancement in mu-opioid HEK293 cells, confirmation, counter-screen for TRPC4 allosteric potentiator project, cell-based, HEK293 mu-opioid receptor line (AID 449724;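 active = calcium signal rise more than 3 SD above the low-dose agonist control mean, in both duplicate plates and the primary screen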;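 note: HEK293 cells carrying mu-opioid receptor only with no TRPC4 channel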). As to conditions: Fluo-4 calcium flux, at 10 µM, compound added before EC20 DAMGO stimulus; stronger effect = higher value.

Each structure is given as a SMILES string. For part of these data: Measured potencies and affinities stand elsewhere. Activity calls are given as the source filed them.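 Rule for the calls, unless noted: active = calcium signal cut by more than 3 SD below the full-agonist control yet still positive, in both repeats and the earlier primary screen; inactive = the rest.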

Sequence of Short transient receptor potential channel 6 (Mus musculus) (Q61143 whole entry, looked up): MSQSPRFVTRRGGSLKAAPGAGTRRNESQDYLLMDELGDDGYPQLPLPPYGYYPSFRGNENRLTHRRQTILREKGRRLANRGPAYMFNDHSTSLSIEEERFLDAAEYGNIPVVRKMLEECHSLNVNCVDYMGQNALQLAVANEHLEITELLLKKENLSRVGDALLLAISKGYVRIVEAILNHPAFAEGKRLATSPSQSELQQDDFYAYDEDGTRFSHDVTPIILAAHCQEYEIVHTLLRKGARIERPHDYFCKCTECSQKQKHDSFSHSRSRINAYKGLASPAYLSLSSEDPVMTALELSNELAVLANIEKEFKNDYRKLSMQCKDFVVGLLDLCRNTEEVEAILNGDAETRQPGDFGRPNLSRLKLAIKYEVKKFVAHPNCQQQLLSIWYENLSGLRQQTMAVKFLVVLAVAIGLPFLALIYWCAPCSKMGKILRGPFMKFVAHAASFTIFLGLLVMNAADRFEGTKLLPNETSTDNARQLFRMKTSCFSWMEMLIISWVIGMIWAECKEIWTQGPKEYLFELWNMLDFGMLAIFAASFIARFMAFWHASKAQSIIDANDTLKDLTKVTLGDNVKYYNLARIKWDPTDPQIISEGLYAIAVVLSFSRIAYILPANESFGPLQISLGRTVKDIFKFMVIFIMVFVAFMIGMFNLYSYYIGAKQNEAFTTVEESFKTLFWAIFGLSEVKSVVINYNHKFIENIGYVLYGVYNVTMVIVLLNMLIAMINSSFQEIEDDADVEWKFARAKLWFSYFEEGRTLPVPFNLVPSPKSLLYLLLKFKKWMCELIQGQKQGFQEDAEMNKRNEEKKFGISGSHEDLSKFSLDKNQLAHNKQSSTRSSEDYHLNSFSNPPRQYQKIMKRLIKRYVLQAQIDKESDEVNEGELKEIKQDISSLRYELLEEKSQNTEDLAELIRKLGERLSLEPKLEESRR

For the molecule `CN1CCN(Cc2nc3c(c(=O)[nH]c(=O)n3C)n2Cc2c(F)cccc2Cl)CC1`, the activation is 135% (active) in test [1], 80% (active) in test [2], 30% (active) in [10] and 17.9% (active) in [12]. Further, the results for the potentiation in [3] and in test [14] were 11% (active) and 36.3% (active), respectively. Also, the outcome in test [4], in test [5], in test [6], in test [7], in test [8] and in test [9] was inactive. In addition, the outcome in [11], in test [13], in test [15] and in test [16] was inactive.
As to `O=C(NC1CCCN(Cc2ccc(Cl)cc2)C1)C1CCC1` (stereo not given), the activation was 120% (active) in test [1], 58% (active) in test [2], 47.5% (active) in [10] and 39.7% (active) in test [12]. Further, the outcome in [3], in [4], in test [5], in test [6], in [7] and in test [8] was inactive. The call in test [9], in [11], in test [13], in [14], in [15] and in test [16] was inactive.
Take `COc1cc2ccccc2cc1C(=O)NCC(c1cccs1)N(C)C` (stereo not given): the activation in test [1] is 164% (active); in [10], 59.5% (active). For the same molecule, the result in test [2], in test [3], in test [4], in [5], in [6] and in test [7] was inactive. For the same molecule, the outcome in test [8], in test [9], in test [11], in test [12], in test [13] and in [14] was inactive. Further, the outcome in [15] and in test [16] was inactive.
`CCCCCc1c(O)nc(SCCN(C)C)[nH]c1=O`: the activation in test [1] is 63% (active); in test [12], 15.6% (active). Also, the outcome in test [2], in test [3], in test [4], in test [5], in [6] and in test [7] was inactive. In addition, the result in test [8], in [9], in test [10], in [11], in [13] and in [14] was inactive. Besides, the outcome in test [15] and in [16] was inactive.
Consider `CN1CCCC(OC(=O)c2cc(Br)ccc2Cl)C1` (stereo not given), for which the activation is 116% (active) in [1], 87% (active) in test [2], 47% (active) in [10] and 43.7% (active) in [12]. Besides, the outcome in test [3], in [4], in [5], in [6], in test [7] and in test [8] was inactive. The molecule was classed as inactive in test [9], in test [11], in [13], in test [14], in test [15] and in [16].
With `Cc1ccc(S(=O)(=O)/N=C2/NC(=O)/C(=C\c3cc(Br)cc(Br)c3O)S2)cc1`, the outcome in [1], in test [2], in test [3], in test [5], in test [6] and in test [7] was inactive. In addition, the result in test [8], in test [9], in [11] and in test [13] was inactive. For the same molecule, the potentiation in test [4] was 35% (active); in [14], 9.14% (active). Further, the activation was 447% (active) in test [10], 45.6% (active) in test [12], 60.8% (active) in test [15] and 600% (active) in [16].
Take `CN(C)c1ccc(-c2sc(Nc3ccccc3)n[n+]2-c2ccc(F)cc2)cc1`: the activation in test [1] was 406% (active); in [10] it was 45% (active); in test [12] it was 10.7% (active); in test [15], 274% (active). Besides, the outcome in [2], in [3], in test [4], in test [5], in test [6] and in [7] was inactive. For the same molecule, the result in test [8], in test [9], in test [11], in [13], in [14] and in test [16] was inactive.
For the molecule `CN(C)C(CNC(=O)Nc1cccc(Cl)c1)c1cccnc1` (stereo not given), the outcome in test [1], in test [3], in test [4], in [5], in test [6] and in [7] was inactive. The outcome in test [8], in test [9], in [11], in test [12], in test [13] and in test [14] was inactive. Further, the result in test [15] and in test [16] was inactive. Besides, the activation in test [2] is 106% (active); in test [10] it was 30.5% (active).
For the molecule `CCCN(CCC(=O)Nc1cc(OC)cc(OC)c1)CC1CC1`, the activation in [1] is 180% (active); in [2], 69% (active); in test [10], 49% (active); in test [12] it was 54.9% (active). In addition, the outcome in test [3], in test [4], in test [5], in test [6], in test [7] and in test [8] was inactive. Moreover, the molecule was called inactive in test [9], in test [11], in test [13], in [14], in test [15] and in test [16].
Consider `COCC1CCN(Cc2cn(-c3ccccc3F)nc2-c2cc(C)sc2C)CC1`, for which the results for the activation in test [1] and in [10] were 95% (active) and 69.5% (active), respectively. Also, the outcome in test [2], in test [3], in test [4], in test [5], in test [6] and in test [7] was inactive. Also, the result in [8], in test [9], in test [11], in [12], in [13] and in [14] was inactive. The outcome in test [15] and in test [16] was inactive.
For `Cc1ccc2[nH]c3c(N4CCc5ccccc5C4)ncnc3c2c1`, the result in [1], in test [2], in test [3], in [4], in [5] and in [6] was inactive. Moreover, the outcome in test [7], in [8], in test [9], in [10], in test [11] and in test [12] was inactive. The outcome in test [13], in test [14], in test [15] and in [16] was inactive.
With `COc1ccc(-c2nn(-c3ccccc3C)cc2CNCc2cccnc2)cc1F`, the activation is 128% (active) in test [1] and 33% (active) in test [10]. For the same molecule, the outcome in test [2], in [3], in [4], in test [5], in [6] and in test [7] was inactive. Moreover, the result in test [8], in [9], in test [11], in [12], in [13] and in test [14] was inactive. Also, the outcome in test [15] and in [16] was inactive.
In the case of `Cn1c(N2CCN(C(=O)Nc3ccc(F)cc3)CC2)nc2ccccc21`, the results for the activation in test [1] and in [12] were 51% (active) and 22.1% (active), respectively. Moreover, the result in test [2], in test [3], in test [4], in test [5], in test [6] and in [7] was inactive. Also, the result in test [8], in test [9], in test [10], in [11], in [13] and in test [14] was inactive. The result in [15] and in [16] was inactive.
With `COc1ccc(F)cc1CN1CCN(C(=O)CCC(=O)Nc2nnc(C(C)C)s2)CC1`, the result in [1], in [2], in test [3], in test [4], in test [5] and in test [6] was inactive. Besides, the result in [7], in [8], in test [9], in test [11], in test [12] and in [13] was inactive. Also, the result in test [14], in test [15] and in [16] was inactive. The activation in test [10] is 41.5% (active).
Turning to `CC(COc1ccccc1)N1CCC(CO)(CCc2ccccc2)CC1` (stereo not given), the outcome in [1], in test [2], in test [3], in [4], in [5] and in test [6] was inactive. In addition, the outcome in test [7], in [8], in test [9], in [11], in test [12] and in [13] was inactive. Further, the result in test [14], in test [15] and in test [16] was inactive. In addition, in test [10], the activation is 95.5% (active).
